Inconclusive results are not listed. Active and inactive are the calls of the source. How the source made its calls, unless noted: active means hit-call score of the fitted dose curve at least 0.9, where 1 is the maximum; inactive means score below 0.9.
Assays:
[1] = molecular target: Myc proto-oncogene protein (Homo sapiens) (UniProt P01106); experiment: ATG_Myc_CIS: Attagene CIS-FACTORIAL HepG2 Assay for human Myelocytomatosis (Myc) Proto-Oncogene Transcription Factor (AID 2282990); settings: HepG2, Attagene cis-reporter transcription factor activity; actives raise or lower the signal
Sequence of Myc proto-oncogene protein (Homo sapiens) (P01106 whole entry, looked up, the tested form may be a part): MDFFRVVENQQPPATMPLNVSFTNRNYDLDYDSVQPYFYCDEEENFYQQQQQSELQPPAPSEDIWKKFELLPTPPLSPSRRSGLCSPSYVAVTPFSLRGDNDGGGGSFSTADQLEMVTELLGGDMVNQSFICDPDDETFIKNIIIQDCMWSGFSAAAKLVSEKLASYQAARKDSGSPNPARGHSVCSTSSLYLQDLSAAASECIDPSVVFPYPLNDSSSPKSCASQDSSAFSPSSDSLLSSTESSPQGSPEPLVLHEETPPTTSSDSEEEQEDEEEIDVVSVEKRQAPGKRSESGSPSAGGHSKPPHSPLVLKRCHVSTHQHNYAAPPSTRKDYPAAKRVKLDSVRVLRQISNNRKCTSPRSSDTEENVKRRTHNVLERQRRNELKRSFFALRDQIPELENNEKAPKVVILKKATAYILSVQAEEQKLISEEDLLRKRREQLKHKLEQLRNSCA
Outline: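 After 24 h chemical treatment of HepG2 cells carrying multiplexed cis-regulated reporter constructs, reporter transcripts quantified by RT-PCR and capillary electrophoresis of fluorescent fragments. Gain or loss fitted against DMSO baseline.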

[2] = ATG_NRF2_ARE_CIS: Attagene CIS-FACTORIAL HepG2 Assay for human Nuclear Factor Erythroid 2 Related Factor 2 (NFR2) response to Antioxidant Response Elements (ARE) (AID 2282992); settings: HepG2 Attagene ARE/NRF2 reporter, transcription factor activity; actives raise or lower the signal
Outline: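 HepG2 cells transiently transfected with multiplexed cis-regulated reporter transcription units measure endogenous transcription factor activity. Reporter mRNA at 24 h is quantified by RT-PCR, fluorescent labelling and capillary electrophoresis, with bidirectional fitting relative to DMSO.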

[3] = molecular target: Cellular tumor antigen p53 (Homo sapiens) (UniProt P04637); experiment: ATG_p53_CIS: Attagene CIS-FACTORIAL HepG2 Assay for human p53 Transcription Factor (AID 2282994); settings: HepG2 p53 cis-element reporter, Attagene mRNA; actives raise or lower the signal
Sequence of Cellular tumor antigen p53 (Homo sapiens) (P04637 whole entry, looked up): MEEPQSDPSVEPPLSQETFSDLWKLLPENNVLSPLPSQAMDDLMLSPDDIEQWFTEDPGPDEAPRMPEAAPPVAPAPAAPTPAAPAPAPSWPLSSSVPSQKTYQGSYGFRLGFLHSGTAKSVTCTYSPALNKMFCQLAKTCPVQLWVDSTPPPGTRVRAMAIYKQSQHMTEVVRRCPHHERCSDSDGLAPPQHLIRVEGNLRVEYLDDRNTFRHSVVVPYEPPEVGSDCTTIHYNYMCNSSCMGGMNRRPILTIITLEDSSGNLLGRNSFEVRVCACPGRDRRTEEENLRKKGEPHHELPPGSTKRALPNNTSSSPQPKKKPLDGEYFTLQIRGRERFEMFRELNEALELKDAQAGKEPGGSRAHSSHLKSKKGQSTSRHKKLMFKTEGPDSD
Outline: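 HepG2 cells transiently transfected with multiplexed cis-regulated reporter transcription units read endogenous TF activity. After 24 h compound exposure, reporter mRNA was quantified by RT-PCR, fluorescent labelling, HpaI digestion and capillary electrophoresis; bidirectional fits versus DMSO baseline.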

[4] = BSK_3C_TissueFactor: BioMAP Diversity Plus: 3C Assay for Tissue Factor Biomarker Activity (AID 2282997); settings: BioMAP 3C HUVEC, tissue factor biomarker readout; actives raise or lower the signal
Outline: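 Endothelial monolayers (human umbilical vein, primary) are dosed, incubated 24 h, and assayed for Tissue Factor by ELISA; DMSO serves as negative control for bidirectional fitting.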

[5] = BSK_3C_uPAR: BioMAP Diversity Plus: 3C Assay for Urokinase-type plasminogen activator receptor (uPAR) Biomarker Activity (AID 2282998); settings: BioMAP 3C HUVEC, uPAR biomarker ELISA; actives raise or lower the signal
Outline: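 Endothelial primary cells of human umbilical vein origin received test chemical; 24 h later uPAR was assayed by ELISA. Fitting was bidirectional, DMSO as negative control.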

[6] = BSK_3C_VCAM1: BioMAP Diversity Plus: 3C Assay for Vascular cell adhesion molecule 1 (VCAM1) Biomarker Activity (AID 2282999); settings: BioMAP 3C HUVEC, VCAM1 ELISA, cytokine-stimulated; actives raise or lower the signal
Outline: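 Endothelial cells from human umbilical vein are treated with test chemical. At 24 h, VCAM-1 is measured by ELISA, and responses in either direction are fitted relative to DMSO.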

[7] = BSK_4H_Eotaxin3: BioMAP Diversity Plus: 4H Assay for Eotaxin 3 Biomarker Activity (AID 2283000); settings: primary human endothelial cells (HUVEC); actives raise or lower the signal;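 further: CCL26 protein level quantified by ELISA in parallel with SRB cytotoxicity check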
Outline: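 ELISA quantitation of CCL26 (Eotaxin-3) protein from chemically dosed human vascular endothelial cells at 24 h; increases and decreases both scored relative to DMSO-treated baseline.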

[8] = molecular target: human Peroxisome Proliferator-activated Receptor alpha (PPARa), PPARA (gene 5465) (UniProt Q07869); experiment: ATG_PPARa_TRANS: Attagene TRANS-FACTORIAL HepG2 Assay for human Peroxisome Proliferator-activated Receptor alpha (PPARa) (AID 2283001; active means hit-call score of the fitted dose curve at least 0.9, where 1 is the maximum)
Sequence of human Peroxisome Proliferator-activated Receptor alpha (PPARa), PPARA (gene 5465) (Q07869 whole entry, looked up, the tested form may be a part): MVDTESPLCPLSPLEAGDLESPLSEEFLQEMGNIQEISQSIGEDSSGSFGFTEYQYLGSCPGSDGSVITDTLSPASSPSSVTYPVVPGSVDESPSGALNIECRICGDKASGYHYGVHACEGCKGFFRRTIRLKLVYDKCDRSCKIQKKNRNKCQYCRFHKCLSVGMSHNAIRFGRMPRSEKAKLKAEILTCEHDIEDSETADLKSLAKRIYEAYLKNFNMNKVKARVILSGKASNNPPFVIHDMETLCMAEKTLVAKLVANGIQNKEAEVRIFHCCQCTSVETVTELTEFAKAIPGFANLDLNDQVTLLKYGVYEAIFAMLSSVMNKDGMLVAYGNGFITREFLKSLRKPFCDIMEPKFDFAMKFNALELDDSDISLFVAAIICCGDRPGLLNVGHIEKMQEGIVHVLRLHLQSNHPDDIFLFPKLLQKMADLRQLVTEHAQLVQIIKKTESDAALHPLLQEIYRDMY
Outline: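 Read-out is fluorescence of reporter cDNA fragments resolved by capillary electrophoresis after RT-PCR. Human HepG2 liver cells carried transfected PPARa-Gal4 chimera and GAL4-UAS reporter units, treated 24 h; activity scored as increase over DMSO.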

[9] = molecular target: human Peroxisome Proliferator-activated Receptor delta (PPARd), PPARD (gene 5467) (UniProt Q03181); experiment: ATG_PPARd_TRANS: Attagene TRANS-FACTORIAL HepG2 Assay for human Peroxisome Proliferator-activated Receptor delta (PPARd) (AID 2283002; active means hit-call score of the fitted dose curve at least 0.9, where 1 is the maximum)
Sequence of human Peroxisome Proliferator-activated Receptor delta (PPARd), PPARD (gene 5467) (Q03181 whole entry, looked up, the tested form may be a part): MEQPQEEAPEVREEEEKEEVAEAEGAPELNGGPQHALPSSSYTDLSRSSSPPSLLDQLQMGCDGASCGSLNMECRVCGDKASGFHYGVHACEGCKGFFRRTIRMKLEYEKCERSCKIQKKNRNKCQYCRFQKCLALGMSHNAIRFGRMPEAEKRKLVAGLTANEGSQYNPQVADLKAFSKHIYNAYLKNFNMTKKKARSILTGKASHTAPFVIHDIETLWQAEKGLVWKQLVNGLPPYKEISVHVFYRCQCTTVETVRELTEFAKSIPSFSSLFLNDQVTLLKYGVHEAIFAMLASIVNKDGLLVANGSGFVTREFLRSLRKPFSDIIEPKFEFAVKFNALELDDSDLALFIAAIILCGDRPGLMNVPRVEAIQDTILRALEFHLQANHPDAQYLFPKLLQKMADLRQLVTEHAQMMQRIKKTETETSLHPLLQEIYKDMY
Outline: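 Read-out is induced reporter mRNA, quantified by RT-PCR with fluorescent labelling and capillary electrophoresis after 24 h dosing. Cells are HepG2 transiently carrying multiple GAL4-UAS reporter units driven by exogenous NR-GAL4 chimeras; DMSO serves as baseline.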

[10] = read-out: Intercellular Adhesion Molecule 1 (ICAM1), ICAM1 (gene 3383); experiment: BSK_3C_ICAM1: BioMAP Diversity Plus: 3C Assay for Intercellular Adhesion Molecule 1 (ICAM1) Biomarker Activity (AID 2283003); settings: primary human endothelial cells (HUVEC); actives raise or lower the signal
Outline: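 HUVEC primary cells stimulated under 3C conditions; ICAM1 measured by ELISA 24 h after compound dosing. Curves fitted bidirectionally against the DMSO baseline. Overt cytotoxicity checked by SRB staining of parallel cultures.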

[11] = BSK_3C_Proliferation: Cell Proliferation Assessment in the BioMAP Diversity Plus: 3C Assay (AID 2283006); settings: primary human endothelial cells (HUVEC)
Outline: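 Subconfluent HUVEC (3C system) cultured with chemical; relative cell number read at 48 h by sulforhodamine B total-protein staining (0.1% SRB after 10% TCA fixation, 560 nm). Bidirectional fit relative to DMSO.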

[12] = molecular target: Peroxisome proliferator-activated receptor gamma (Homo sapiens) (UniProt P37231); experiment: ATG_PPARg_TRANS: Attagene TRANS-FACTORIAL HepG2 Assay for human Peroxisome Proliferator-activated Receptor-gamma (PPARg) (AID 2283007; active means hit-call score of the fitted dose curve at least 0.9, where 1 is the maximum)
Sequence of Peroxisome proliferator-activated receptor gamma (Homo sapiens) (P37231 whole entry, looked up, the tested form may be a part): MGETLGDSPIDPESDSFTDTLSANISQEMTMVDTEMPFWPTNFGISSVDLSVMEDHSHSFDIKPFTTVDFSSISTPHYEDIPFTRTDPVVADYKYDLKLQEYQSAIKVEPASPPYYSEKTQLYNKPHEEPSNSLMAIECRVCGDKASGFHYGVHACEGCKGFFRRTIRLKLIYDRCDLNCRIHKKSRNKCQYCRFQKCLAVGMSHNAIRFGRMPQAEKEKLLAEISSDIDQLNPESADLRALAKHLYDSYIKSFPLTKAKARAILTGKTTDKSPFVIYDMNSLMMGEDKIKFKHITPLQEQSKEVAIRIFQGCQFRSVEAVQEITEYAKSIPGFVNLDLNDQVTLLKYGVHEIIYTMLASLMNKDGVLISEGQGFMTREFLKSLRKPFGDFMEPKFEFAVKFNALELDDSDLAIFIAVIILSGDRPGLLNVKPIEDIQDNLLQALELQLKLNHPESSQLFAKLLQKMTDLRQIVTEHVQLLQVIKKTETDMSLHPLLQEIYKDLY
Outline: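 HepG2 cells are transiently transfected with GAL4-UAS reporter units driven by chimeric NR-Gal4 fusions and dosed for 24 h. Reporter mRNA is quantified by RT-PCR, 6-FAM labelling, HpaI digestion and capillary electrophoresis. Induction is scored against DMSO.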

[13] = molecular target: human Retinoic Acid Receptor gamma (RARg), RARG (gene 5916) (UniProt P13631); experiment: ATG_RARg_TRANS: Attagene TRANS-FACTORIAL HepG2 Assay for human Retinoic Acid Receptor gamma (RARg) (AID 2283009; active means hit-call score of the fitted dose curve at least 0.9, where 1 is the maximum)
Sequence of human Retinoic Acid Receptor gamma (RARg), RARG (gene 5916) (P13631 whole entry, looked up, the tested form may be a part): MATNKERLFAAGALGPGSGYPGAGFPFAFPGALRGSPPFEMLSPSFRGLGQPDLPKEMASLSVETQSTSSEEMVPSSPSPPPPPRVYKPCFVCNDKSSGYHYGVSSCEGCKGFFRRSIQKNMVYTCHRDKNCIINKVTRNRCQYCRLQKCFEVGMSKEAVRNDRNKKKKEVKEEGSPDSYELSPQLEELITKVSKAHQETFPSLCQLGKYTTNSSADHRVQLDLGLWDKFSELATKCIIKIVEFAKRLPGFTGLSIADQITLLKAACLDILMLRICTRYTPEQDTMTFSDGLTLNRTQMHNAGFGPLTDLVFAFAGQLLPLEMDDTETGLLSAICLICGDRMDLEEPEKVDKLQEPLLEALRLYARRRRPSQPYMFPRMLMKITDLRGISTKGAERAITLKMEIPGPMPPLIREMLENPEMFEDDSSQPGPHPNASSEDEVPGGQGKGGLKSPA
Outline: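 HepG2 transiently transfected with GAL4-UAS reporter units and chimeric NR-Gal4 constructs; 24 h compound exposure. Reporter mRNA quantified by RT-PCR, FAM labeling, HpaI digestion and capillary electrophoresis; gain-of-signal versus DMSO.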

[14] = molecular target: human RAR-related Orphan Receptor beta (RORb), RORB (gene 6096) (UniProt Q92753); experiment: ATG_RORb_TRANS: Attagene TRANS-FACTORIAL HepG2 Assay for human RAR-related Orphan Receptor beta (RORb) (AID 2283010; active means hit-call score of the fitted dose curve at least 0.9, where 1 is the maximum)
Sequence of human RAR-related Orphan Receptor beta (RORb), RORB (gene 6096) (Q92753 whole entry, looked up, the tested form may be a part): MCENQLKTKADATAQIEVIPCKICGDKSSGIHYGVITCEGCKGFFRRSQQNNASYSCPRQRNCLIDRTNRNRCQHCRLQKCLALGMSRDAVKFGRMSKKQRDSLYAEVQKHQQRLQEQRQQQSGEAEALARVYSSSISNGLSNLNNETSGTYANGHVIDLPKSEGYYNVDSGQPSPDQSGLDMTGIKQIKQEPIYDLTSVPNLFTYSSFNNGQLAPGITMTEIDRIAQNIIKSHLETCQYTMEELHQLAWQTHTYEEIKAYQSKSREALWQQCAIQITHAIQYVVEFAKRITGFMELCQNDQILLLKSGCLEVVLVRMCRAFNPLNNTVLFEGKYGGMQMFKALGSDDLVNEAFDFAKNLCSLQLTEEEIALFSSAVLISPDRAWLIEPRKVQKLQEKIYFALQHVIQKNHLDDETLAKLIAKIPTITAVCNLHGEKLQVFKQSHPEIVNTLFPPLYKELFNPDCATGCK
Outline: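 HepG2 cells transiently transfected with GAL4-UAS reporter units expressing chimeric NR-Gal4 protein; reporter mRNA measured 24 h after dosing by RT-PCR, 6-FAM labelling and capillary electrophoresis. Gain-of-signal fitted relative to DMSO baseline.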

[15] = molecular target: human RAR-related Orphan Receptor gamma (RORg), RORC (gene 6097) (UniProt P51449); experiment: ATG_RORg_TRANS: Attagene TRANS-FACTORIAL HepG2 Assay for human RAR-related Orphan Receptor gamma (RORg) (AID 2283011; active means hit-call score of the fitted dose curve at least 0.9, where 1 is the maximum)
Sequence of human RAR-related Orphan Receptor gamma (RORg), RORC (gene 6097) (P51449 whole entry, looked up, the tested form may be a part): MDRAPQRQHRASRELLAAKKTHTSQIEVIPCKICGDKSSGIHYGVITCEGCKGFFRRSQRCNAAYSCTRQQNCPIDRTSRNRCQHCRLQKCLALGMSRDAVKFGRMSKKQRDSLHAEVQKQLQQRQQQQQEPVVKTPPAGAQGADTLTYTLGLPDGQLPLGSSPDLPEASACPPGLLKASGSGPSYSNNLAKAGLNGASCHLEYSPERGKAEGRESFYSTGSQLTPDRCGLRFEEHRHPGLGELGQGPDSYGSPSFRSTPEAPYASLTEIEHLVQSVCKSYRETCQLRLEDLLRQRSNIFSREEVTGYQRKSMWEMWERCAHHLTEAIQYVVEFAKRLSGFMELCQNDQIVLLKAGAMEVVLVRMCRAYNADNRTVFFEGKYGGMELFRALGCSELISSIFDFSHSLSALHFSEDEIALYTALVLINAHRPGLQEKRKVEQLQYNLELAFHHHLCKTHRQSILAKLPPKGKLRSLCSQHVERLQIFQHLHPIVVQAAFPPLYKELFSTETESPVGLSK
Outline: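 Chimeric RORg-Gal4 transactivation in transfected HepG2; 24 h exposure; RT-PCR/capillary electrophoresis readout of reporter mRNA, DMSO baseline.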

[16] = ATG_Oct_MLP_CIS: Attagene CIS-FACTORIAL HepG2 Assay for human Octamer-Binding Transcription Factor (Oct) (AID 2282993); settings: HepG2 Attagene cis-factorial Oct reporter, mRNA; actives raise or lower the signal
Outline: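 Cells of the HepG2 line express promoter-controlled reporter sequences whose mRNA levels, after 24 h treatment, are measured by RT-PCR and capillary electrophoresis. Increases and decreases are scored relative to DMSO.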

[17] = molecular target: Nuclear receptor subfamily 1 group I member 2 (Homo sapiens) (UniProt O75469); experiment: ATG_PXR_TRANS: Attagene TRANS-FACTORIAL HepG2 Assay for human Pregnane X Receptor (PXR) (AID 2283008; active means hit-call score of the fitted dose curve at least 0.9, where 1 is the maximum)
Sequence of Nuclear receptor subfamily 1 group I member 2 (Homo sapiens) (O75469 whole entry, looked up, the tested form may be a part): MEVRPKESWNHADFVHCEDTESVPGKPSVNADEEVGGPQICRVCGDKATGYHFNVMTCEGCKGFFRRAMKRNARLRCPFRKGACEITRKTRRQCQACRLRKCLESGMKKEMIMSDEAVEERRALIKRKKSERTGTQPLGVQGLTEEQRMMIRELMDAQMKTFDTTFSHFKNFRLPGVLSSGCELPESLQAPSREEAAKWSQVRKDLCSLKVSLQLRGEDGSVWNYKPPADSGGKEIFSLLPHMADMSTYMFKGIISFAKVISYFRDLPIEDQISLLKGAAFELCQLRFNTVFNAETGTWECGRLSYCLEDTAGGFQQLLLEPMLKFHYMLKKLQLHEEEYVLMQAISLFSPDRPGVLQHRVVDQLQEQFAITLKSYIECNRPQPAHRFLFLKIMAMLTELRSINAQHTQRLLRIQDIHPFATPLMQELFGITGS
Outline: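 HepG2 cells transiently transfected with multiple reporter units, here a PXR-GAL4 chimera driving a GAL4-UAS reporter; 24 h compound exposure. Reporter mRNA measured by RT-PCR, FAM labelling and capillary electrophoresis; gain of signal fitted against DMSO baseline.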

[18] = molecular target: human Retinoic Acid Receptor beta (RARb), RARB (gene 5915) (UniProt P10826); experiment: ATG_RARb_TRANS: Attagene TRANS-FACTORIAL HepG2 Assay for human Retinoic Acid Receptor beta (AID 2283004; active means hit-call score of the fitted dose curve at least 0.9, where 1 is the maximum)
Sequence of human Retinoic Acid Receptor beta (RARb), RARB (gene 5915) (P10826 whole entry, looked up, the tested form may be a part): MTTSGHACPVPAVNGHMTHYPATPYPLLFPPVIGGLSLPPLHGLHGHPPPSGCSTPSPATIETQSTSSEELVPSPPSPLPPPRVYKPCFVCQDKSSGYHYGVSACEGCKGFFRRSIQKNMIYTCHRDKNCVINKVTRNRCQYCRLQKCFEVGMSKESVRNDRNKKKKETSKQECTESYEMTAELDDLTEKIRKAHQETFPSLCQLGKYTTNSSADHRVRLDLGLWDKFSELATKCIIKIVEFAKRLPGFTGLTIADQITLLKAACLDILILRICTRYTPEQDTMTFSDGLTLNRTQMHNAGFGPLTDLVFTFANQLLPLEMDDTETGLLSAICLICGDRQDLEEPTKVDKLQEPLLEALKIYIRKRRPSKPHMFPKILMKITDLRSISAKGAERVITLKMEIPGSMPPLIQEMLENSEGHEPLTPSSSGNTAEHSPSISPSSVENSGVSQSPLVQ
Outline: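 Fluorescent capillary-electrophoresis detection of GAL4-UAS reporter mRNA defines the endpoint, with induction over DMSO-treated wells scored as activity. Transiently transfected human hepatoma HepG2 cells expressing exogenous NR–Gal4 proteins are exposed to test chemicals for 24 h.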

[19] = molecular target: Retinoic acid receptor alpha (Homo sapiens) (UniProt P10276); experiment: ATG_RARa_TRANS: Attagene TRANS-FACTORIAL HepG2 Assay for human Retinoic Acid Receptor alpha (RARa) (AID 2283005; active means hit-call score of the fitted dose curve at least 0.9, where 1 is the maximum)
Outline: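 Reporter transcripts, measured by RT-PCR with fluorescent labeling and capillary electrophoresis after 24 h dosing, reflect activity of an exogenous human RARa–GAL4 fusion in transiently transfected HepG2. Fitted for increase relative to DMSO.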

Which outcome [1] does the source give for C#CCOC(=O)[C@@H](C)Oc1ccc(Oc2ncc(Cl)cc2F)cc1 here?
Its outcome is “inactive”.

And the outcome [2]?
The outcome was “inactive”.

What about the outcome [3] of the same molecule?
The outcome was “inactive”.

What about the outcome [4] of the same molecule?
The outcome was “inactive”.

And the outcome [5]?
The outcome was “inactive”.

What about the outcome [6] of the same molecule?
The outcome was “inactive”.

What about the outcome [7] of the same molecule?
The outcome was “inactive”.

And the outcome [8]?
Its outcome is “inactive”.

What about the outcome [9] of the same molecule?
Its outcome is “inactive”.

What about the outcome [10] of the same molecule?
Its outcome is “inactive”.

What about the outcome [11] of the same molecule?
Its outcome is “inactive”.

And the outcome [12]?
Its outcome is “inactive”.

What about the outcome [13] of the same molecule?
Its outcome is “inactive”.

What about the outcome [14] of the same molecule?
The outcome was “inactive”.

And the outcome [15]?
Its outcome is “inactive”.

For COC(=O)CSc1cc(N=c2sc(=O)n3n2CCCC3)c(F)cc1Cl, which outcome [1] is on record?
The outcome was “inactive”.

What about the AC50 [2] of the same molecule?
Its AC50 is 27.2 µM (active).

What about the outcome [16] of the same molecule?
The outcome was “inactive”.

What about the outcome [3] of the same molecule?
Its outcome is “inactive”.

What about the outcome [4] of the same molecule?
Its outcome is “inactive”.

What about the outcome [5] of the same molecule?
Its outcome is “inactive”.

And the outcome [6]?
The outcome was “inactive”.

What about the outcome [7] of the same molecule?
The outcome was “inactive”.

And the outcome [8]?
The outcome was “inactive”.

And the outcome [10]?
The outcome was “inactive”.

What about the outcome [11] of the same molecule?
Its outcome is “inactive”.

And the AC50 [12]?
Its AC50 is 27.4 µM (active).

What about the outcome [17] of the same molecule?
The outcome was “inactive”.

Which outcome [1] does the source give for OB(O)O here?
Its outcome is “inactive”.

What about the outcome [2] of the same molecule?
The outcome was “inactive”.

And the outcome [16]?
The outcome was “inactive”.

What about the outcome [3] of the same molecule?
The outcome was “inactive”.

And the outcome [4]?
The outcome was “inactive”.

And the outcome [5]?
The outcome was “inactive”.

What about the outcome [6] of the same molecule?
The outcome was “inactive”.

What about the outcome [7] of the same molecule?
Its outcome is “inactive”.

What about the outcome [8] of the same molecule?
The outcome was “inactive”.

And the outcome [9]?
Its outcome is “inactive”.

What about the outcome [10] of the same molecule?
Its outcome is “inactive”.

What about the outcome [18] of the same molecule?
Its outcome is “inactive”.

What about the outcome [19] of the same molecule?
The outcome was “inactive”.

What about the outcome [11] of the same molecule?
The outcome was “inactive”.

What about the outcome [12] of the same molecule?
Its outcome is “inactive”.

What about the outcome [17] of the same molecule?
The outcome was “inactive”.

What about the outcome [13] of the same molecule?
The outcome was “inactive”.

And the outcome [14]?
Its outcome is “inactive”.

What about the outcome [15] of the same molecule?
Its outcome is “inactive”.

What does the source list for COC(=O)c1ccc(I)cc1S(=O)(=O)NC(=O)Nc1nc(C)nc(OC)n1?
outcome [1]: inactive; outcome [2]: inactive; outcome [16]: inactive; outcome [3]: inactive; outcome [4]: inactive; outcome [5]: inactive; outcome [6]: inactive; outcome [7]: inactive; outcome [8]: inactive; outcome [10]: inactive; outcome [11]: inactive; outcome [12]: inactive

For CSC(=O)c1cccc2nnsc12, which outcome [1] is on record?
The outcome was “inactive”.

And the outcome [2]?
The outcome was “inactive”.

And the outcome [3]?
The outcome was “inactive”.

And the outcome [4]?
Its outcome is “inactive”.

And the outcome [5]?
Its outcome is “inactive”.

And the outcome [6]?
The outcome was “inactive”.

What about the outcome [7] of the same molecule?
The outcome was “inactive”.

And the outcome [8]?
The outcome was “inactive”.

And the outcome [10]?
The outcome was “inactive”.

And the outcome [11]?
Its outcome is “inactive”.

What about the outcome [12] of the same molecule?
The outcome was “inactive”.

And the outcome [13]?
The outcome was “inactive”.
